# Cy5 interf NS3h – Cy5 fluorescence quenchers or enhancers, artefact control for HCV NS3 helicase inhibitor project, biochemical, ChemBridge library, Cy5 readout. Cy5-dT15 DNA with NS3h, fluorescence interference; actives lie on both sides; signal over control mean, under 1 quenches. fluorescence interference ratio at 100 µM. 16,000 tested, 6% active;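 active = compound fluorescence over control fluorescence at most 0.8, a quencher, or at least a set upper limit, an enhancer; inactive = ratio between 0.8 and the set upper limit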
# HCV NS3h FP – HCV NS3 helicase inhibitors, primary screen, biochemical, fluorescence polarization, ChemBridge library; AID 687043, 2013; NS3h Cy5-dT15 DNA binding; inhibition, % at 100 µM; 16,000 tested, 1.6% active; Hepatitis C virus NS3 helicase;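 active = inhibition above the average over every tested compound plus 3 SD, cut at about 40% in these data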
# NS3h confirm – HCV NS3 helicase inhibitors, retest, confirmation, biochemical, fluorescence polarization, ChemBridge library; shares compounds with HCV NS3h FP; NS3h binding to Cy5-dT15 DNA; inhibition, % at 100 µM; 240 tested, 20% active;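 active = percent inhibition of 50% or more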
# SSB FP counter – E. coli SSB-DNA binding inhibitors, counter-screen for HCV NS3 helicase inhibitor project, biochemical, fluorescence polarization, selected ChemBridge compounds | inhibition, % at 100 µM | E. coli SSB binding Cy5-dT15 | shares compounds with HCV NS3h FP | 240 tested, 40% active;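 active = inhibition of at least 50%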;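 also: displacers lower Cy5 polarization so higher inhibition means more SSB displaced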
# Target sequence (P0AGE0 whole entry, looked up): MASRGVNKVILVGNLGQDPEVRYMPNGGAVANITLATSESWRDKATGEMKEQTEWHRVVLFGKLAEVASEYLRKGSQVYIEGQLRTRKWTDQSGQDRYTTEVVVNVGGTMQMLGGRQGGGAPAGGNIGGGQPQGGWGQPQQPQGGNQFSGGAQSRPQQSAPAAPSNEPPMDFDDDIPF
# Cy5 SSB interf – Cy5 fluorescence interference with SSB-bound oligo, artefact control for HCV NS3 helicase inhibitor project, biochemical, E. coli SSB, selected ChemBridge compounds | shares compounds with HCV NS3h FP | Cy5-dT15/E. coli SSB fluorescence interference; actives lie on both sides | fluorescence interference ratio at 100 µM | 240 tested, 8% active;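 active = fluorescence interference ratio at or above 1.2, signal boosting, or at or below 0.8, signal quenching; inactive = ratio between 0.8 and 1.2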;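 also: ratio of compound well signal to mean negative control signal so 1 means no effect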
# Cy5 interf conf – Cy5-DNA-NS3h complex fluorescence interference, confirmation, artefact control for HCV NS3 helicase inhibitor project, biochemical, ChemBridge library | shares compounds with HCV NS3h FP | Cy5-dT15 DNA/NS3h fluorescence interference counterscreen | fluorescence interference ratio at 100 µM, hits read low | 240 tested, 44% active | AID 720489, 2013;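 active = fluorescence interference ratio at or below 0.8 quencher or at or above a set limitenhancer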;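 also: ratio of compound fluorescence to mean of negative controls so 1 means no interference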
# Numbers without * were called inactive; . = not tested or not shown. Only some compounds are listed: those with a hit (about 6.9% of all), similar ones and a draw of the others.
SMILES,Cy5 interf NS3h,HCV NS3h FP,NS3h confirm,SSB FP counter,Cy5 SSB interf,Cy5 interf conf
Cc1ccc(C(=O)Nc2nc3ccccc3n2Cc2ccc(Cl)cc2)cc1,1.1,-10,.,.,.,.
C=CCOc1ccccc1/C=C1/C(=O)ON=C1c1ccc(Cl)cc1,1,53*,34,20,0.93,0.86
CCOC(=O)C1=C(C)N=c2s/c(=C\c3ccc(C(=O)O)cc3)c(=O)n2C1c1ccc(OC)cc1 (configuration not stated),0.92,24,.,.,.,.
CCOC(=O)c1ccc(-c2ccc(C(=O)Nc3ccc(-c4nc5ccccc5s4)c(O)c3)o2)cc1,0.99,-5,.,.,.,.
CN1C(=O)C2(NN=C(c3cccc4ccccc34)S2)c2ccccc21 (configuration not stated),0.98,13,.,.,.,.
CN(C)/C=C1/CCc2c([nH]c3ccccc23)C1=O,0.92,10,.,.,.,.
O=C(NCc1ccco1)c1cc2nc(-c3ccccc3)cc(C(F)(F)F)n2n1,1.1,1,.,.,.,.
O=C(N/C(=C/c1cccs1)c1nc2ccccc2[nH]1)c1ccccc1,1,23,20,36,0.96,0.77*
COc1ccc(/C=C2/SC(=S)NC2=O)cc1OCc1ccc(Cl)cc1,1,8,.,.,.,.
O=C(Nc1ccc(Cl)cc1)c1ccc2c(c1)OCCO2,1.1,27,62*,76*,1.1,0.96
O=C(Nc1ccc(Cl)c(NC(=O)c2ccc(Cl)cc2Cl)c1)c1cccs1,1,10,.,.,.,.
O=C(Nc1ccc2oc(-c3cccnc3)nc2c1)c1ccncc1,1.1,2,.,.,.,.
O=C(O)CSCc1cccc([N+](=O)[O-])c1,0.7*,5,.,.,.,.
N#CC(C#N)=Cc1ccc(-c2ccc(Cl)c(C(=O)O)c2)o1,1.1,43*,23,41,0.97,0.79*
CC(C)c1ccc(/C=C(\NC(=O)c2ccccc2)C(=O)NC2CCS(=O)(=O)C2)cc1 (configuration not stated),0.86,10,.,.,.,.
O=C(c1cc(F)c(F)cc1Cl)N1CCN(c2ccc([N+](=O)[O-])c3ncccc23)CC1,1,12,.,.,.,.
C=CCN1C(=O)NC(=O)/C(=C/C=C/c2ccco2)C1=O,1.3*,78*,46,41,1.1,0.76*
O=c1[nH]c(=O)n(-c2ccc(Br)cc2)c(O)c1C=C1C=CC=N1,0.83,-2,.,.,.,.
Cc1nc(-c2ccccc2)c2c(=O)cc[nH]c2n1,1,-1,.,.,.,.
O=C1NC(=O)C(=Cc2ccc(-c3cc(Cl)c([N+](=O)[O-])cc3Cl)o2)C(=O)N1,0.04*,-141,.,.,.,.
COc1cc(NC(=O)COc2ccc3ccccc3c2)cc(OC)c1,1.1,18,.,.,.,.
CCN(CC)C(=S)SCC(=O)Nc1cc(C)ccc1C,1,16,.,.,.,.
O=C1CCC(=O)N1CNc1ccc(F)cc1,1.1,1,.,.,.,.
COC(=O)c1c(C(F)(F)F)cc(-c2ccccc2)nc1C,0.92,12,.,.,.,.
COc1cc(/C=C2\C(=O)NC(=O)N(c3ccc(Cl)cc3)C2=O)cc(I)c1OC,1.1,10,.,.,.,.
O=C(NC(NC(=S)Nc1cccc2ccccc12)C(Cl)(Cl)Cl)c1ccccc1 (configuration not stated),0.9,8,.,.,.,.
Cc1ccc(-c2cc(C(F)(F)F)n3nc(C(=O)N4CCCc5ccccc54)cc3n2)cc1,1.1,18,.,.,.,.
C=CCN1C(=O)NC(=O)/C(=C\c2ccc(OCc3ccccc3Cl)c(OC)c2)C1=O,1.2*,9,.,.,.,.
N#Cc1c(N)c(C#N)c(-c2ccco2)c2c1CCCC2,0.96,32,17,21,0.98,0.92

# Assay outcomes (PubChem BioAssay)
